ERG Ets-DNA blk: ERG Ets/DNA interaction inhibition. P11308. fluorescence polarization, His-ERG Ets domain / labelled DNA. Potency, µM (doses to about 76.9 µM), most hits filed as inhibitors. 0.028% of 370,000 active. AID 624246; active = well fitted inhibition curve with a large enough effect in the polarisation, with a control signal flat; inconclusive = small, poorly fitted or top-dose-only effect, or effect the other way, or a change in a side signal; inactive = no such curve, though single readings can be large or run the other way; the % refers to the polarisation;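 also: polarization taken with two DNA probes labelled with fluorescein and Texas red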
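His-tagged ERG Ets domain (1 uM in the protein solution; 300mM KCl, 50mM Tris-HCl, 1mM EDTA, 1mM DTT, pH 7.5) received compound, then a probe mix of 5 nM fluorescein-DNA and 100nM Texas-615-DNA. Fluorescence polarization was read for both dyes.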
Anesthetic bind: candidate novel general anesthetic via apoferritin binding; P02791; apoferritin/1-aminoanthracene competitive binding, fluorescence; Potency, µM (titrated, usually from 77.5 µM), actives largely listed as inhibitors; 0.074% of 350,000 active; also: nearly all actives have a fitted effect of over 20% in size
Target sequence (P02791 2-175 limits assumed): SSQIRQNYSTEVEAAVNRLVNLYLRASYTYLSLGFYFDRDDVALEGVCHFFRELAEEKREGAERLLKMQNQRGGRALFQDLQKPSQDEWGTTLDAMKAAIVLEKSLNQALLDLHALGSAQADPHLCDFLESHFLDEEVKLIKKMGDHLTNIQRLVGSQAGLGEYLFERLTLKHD
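Apoferritin-based anesthetic binding model; compound displacement of fluorescent 1-AMA measured as endpoint fluorescence after 10 minutes at room temperature, scaled to free-ligand and complex controls.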
BRCA1 expr act: increases BRCA1 expression; 1.1% of 380,000 active; Potency, µM (top dose mostly 46.1 µM), actives largely listed as activators; MCF7-BRCA1-FFLuc reporter, luminescence, 48 h; response scale: scaled: vehicle 0%, 10 µM genistein 100%; AID 624202; also: nearly all actives have a fitted effect of over 80% in size
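Quantitative HTS in MCF7 cells stably reporting BRCA1 expression via firefly luciferase. Compound treatment lasts 48 h at 37 °C in phenol-red free MEM. Activation is expressed relative to genistein at 10 microM and DMSO.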
GoLoco inh red: blocks human Gai1 binding to RGS12 GoLoco peptide, red readout; Gai1:RGS12 GoLoco peptide FP, rhodamine, 10 min; Potency, µM (highest dose often 61.6 µM), actives largely listed as inhibitors; 0.44% of 230,000 active; active = well fitted inhibition curve with a large enough effect, not every such curve was filed as active; inactive = no such curve, though single readings can be large or run the other way; also: nearly all actives have a fitted effect of over 30% in size
Target sequence (P63096 whole entry, looked up): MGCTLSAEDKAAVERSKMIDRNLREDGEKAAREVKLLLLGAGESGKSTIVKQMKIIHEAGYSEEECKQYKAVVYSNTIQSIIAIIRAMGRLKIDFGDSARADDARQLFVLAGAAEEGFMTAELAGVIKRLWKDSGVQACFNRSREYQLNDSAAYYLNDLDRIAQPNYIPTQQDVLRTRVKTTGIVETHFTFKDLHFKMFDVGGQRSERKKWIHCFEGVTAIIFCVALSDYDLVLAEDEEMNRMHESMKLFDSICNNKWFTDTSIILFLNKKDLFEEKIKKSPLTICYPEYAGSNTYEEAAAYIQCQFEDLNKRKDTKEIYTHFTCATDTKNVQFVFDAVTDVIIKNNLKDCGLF
Numbers stand for hits; – = inactive; ? = inconclusive; · = not tested or not shown; [ ] = remark or other dose. Sampled rows, rich in hits. Any-hit rate of the full collection: about 1.2%. Unless noted, calls follow the shape of the dose curve; as a rule, active = well fitted curve in the direction sought with a large enough effect; inconclusive = small, poorly fitted or top-dose-only effect, or another doubt; inactive = no such curve, though single readings can be large; an effect the other way counts as inactive or inconclusive.

SMILES	ERG Ets-DNA blk	Anesthetic bind	BRCA1 expr act	GoLoco inh red
CCOC(=O)N/N=C(C)/C=C/c1ccccc1	–	–	–	–
CCOC(=O)CNC(=O)O[C@H]1C(=O)c2ccc(OC)cc2O[C@@H]1c1ccc2c(c1)OCO2	·	·	·	–
Cc1csc(NC(=O)c2ccc3c(c2)OCO3)n1	–	–	?	·
O=S1(=O)c2ccccc2N(Cc2ccc(Cl)cc2F)c2ccccc21	–	–	·	·
O=C(CCc1nnc(-c2ccsc2)o1)N1CCc2c(Cl)cccc2C1	–	–	11.2µM	–
Cn1c(Nc2ccccc2)nc2ccccc21	–	?	–	·
O=C(COc1ccc(Br)cc1)N1CCc2ccccc21	–	–	7.08µM	–
COc1cc2nc(N3CCCN(C)CC3)nc(NC3CCN(C)C3)c2cc1OC (stereo not given)	·	·	–	·
CC(=O)Nc1cccc(NC(=O)c2ccc3[nH]c(C)c(C)c3c2)c1	–	–	10µM	·
O=C(c1cc2ccccc2o1)N1CCCC1	–	–	–	–
Cc1nn(C)c(C(=O)N/N=C/c2ccc(Br)cc2)c1Cl	–	–	–	–
COCCCNC(=S)NC(=O)c1ccc(C)cc1	–	–	6.31µM	–
CC(C)(C)C(=O)Nc1nnc(SCc2cccc(F)c2)s1	–	?	14µM	–
O=C(CSc1nc2ccccc2c(=O)n1NC(=O)c1ccccc1)c1ccc(Cl)cc1	–	?	14.1µM	–
Cn1cccc1C(=O)NNC(=O)COc1ccccc1F	–	–	13µM	·
O=C(NO)c1ccccc1	·	·	·	28µM
O=c1c(-c2ccc(O)cc2)coc2cc(OC3OC(CO)C(O)C(O)C3O)cc(O)c12 (stereo not given)	–	–	8.9µM	–
O=C(Cn1cc2c(n1)CCCC2)NCc1ccccn1	?	–	–	16µM
COc1ccccc1-n1c(=O)n(C)c2c(C(N)=O)nc(-c3cc(OC)c(OC)c(OC)c3)nc21	–	–	–	·
Cc1ccc(C(=O)Nc2cccc(-c3cnc4ccccc4n3)c2)cc1	·	–	–	–
OCCc1ccc(NCCc2cccs2)cc1	·	·	8.91µM	·
COc1cc(C(=O)N/N=c2/sc3ccccc3n2C)cc(OC)c1OC	–	–	–	–
Cc1ccc(C(=O)CN2C(=O)C(C)Oc3ccccc32)cc1 (stereo not given)	–	?	11.2µM	–
COc1ccc(C2=NN(C(=O)CCC(=O)O)C(c3cccs3)C2)cc1 (stereo not given)	–	–	–	–
O=C(Nc1ccc(F)c(Cl)c1)c1cc(C2CCCN(C(=O)C3CC3)C2)on1 (stereo not given)	·	·	2.8µM	·
SMILES	ERG Ets-DNA blk	Anesthetic bind	BRCA1 expr act	GoLoco inh red
C/C(=N\NC(=O)c1c(Cl)cnn1C)c1cccc(NC(=O)C(C)C)c1	·	–	–	–
C[C@H](N)CCP(=O)(O)O	·	–	·	–
CN(c1ccccc1)S(=O)(=O)c1cccc(NC(=O)c2cc3ccccc3oc2=O)c1	–	–	11µM	–
COC(=O)c1sccc1NC(=S)N1CCCCC1	–	40µM	–	–
CN(CCCc1cnc[nH]1)C(=S)NCCCN(Cc1ccc(Cl)cc1)c1ccc(Br)cn1	·	·	–	·
Cc1cc(/C(N)=N/OC(=O)c2cccc(Cl)c2)no1	–	–	–	–
Cc1cc(C(=O)NCCC2=CCCCC2)ccc1[N+](=O)[O-]	–	?	5µM	–
C=C1NN(CC#N)C(=O)N1c1ccc(OCc2ccccc2)cc1	·	·	10µM	·
CCCCN1CCC2C=CCC(C(=O)O)C2C1=O (stereo not given)	·	–	·	·
O=C1c2ccc(O)c(O)c2C(=O)c2c(O)ccc(O)c21	·	–	·	–
O=S(=O)(c1ccc2c(c1)CCCC2)N1CCN(c2nc(-c3cccs3)nc3ccccc23)CC1	·	·	–	·
CC1CCN(CCCC(=O)c2ccc(F)cc2)CC1	·	–	·	·
Oc1ccc(Br)cc1C=Nc1cccn2cc(-c3ccccc3)nc12	–	–	6.31µM	–
CC(=O)c1sc(NC(=O)c2ccc(C)c(C)c2)nc1C	–	–	?	–
O=C(COc1ccccc1F)NNC(=O)c1cccc(-n2cccc2)c1	–	–	–	·
Cc1cc(O)c(-c2cc(C(=O)Nc3cccnc3)[nH]n2)cc1C	–	–	5.62µM	–
COc1cccc(NC(=O)c2c(F)cccc2F)c1	–	·	?	·
Cc1ccc(CSc2nc(=O)c3c(C)cc(C)nc3n2C2CC2)cc1	–	–	·	·
N/C(=N\OC(=O)c1ccc2c(c1)OCO2)c1ccc(Cl)cc1	·	–	8.9µM	–
c1ccc2[nH]c(NCCCc3cnc[nH]3)nc2c1	·	–	·	·
O=C(O)CC(CC(=O)Nc1ccc(-n2ccc(C(F)(F)F)n2)cc1)c1ccccc1 (stereo not given)	–	–	–	–
O=c1c2ccccc2nc2c3ccccc3cnn12	–	–	7.9µM	–
CCCN(CCC)CCCNC(=O)c1sc2nc3n(c(=O)c2c1C)CCC3	–	–	·	·
S=C(NCCc1c[nH]c2ccccc12)NC1CCCC1	–	–	–	–
O=C(NNc1ccc(F)cc1F)c1cccs1	·	·	–	·
SMILES	ERG Ets-DNA blk	Anesthetic bind	BRCA1 expr act	GoLoco inh red
Cc1nn(-c2ccccc2)cc1/C=N/NC(=O)c1cccs1	–	–	–	–
CC(=O)c1ccc(NC(=O)c2ccc(N3CCCC3=O)cc2)cc1	–	·	–	·
CN(C)C(CNC(=O)/C=C/c1cccc(Cl)c1)c1ccccc1 (stereo not given)	40µM	–	–	–
Cc1ccc(-c2nc(C#N)c(NCc3ccco3)o2)cc1	–	–	?	–
COc1cccc(C(=O)Nc2cccc(SC)c2)c1	–	–	12.6µM	–
CN(CC(=O)O/N=C(\N)c1cccc([N+](=O)[O-])c1)S(=O)(=O)c1ccccc1	–	28µM	–	–
C(=Nc1cnc2ccccc2c1)c1ccncc1	·	·	–	·
Cc1c(C2(c3cc(C(C)C)c(O)c(Br)c3C)OS(=O)(=O)c3ccccc32)cc(C(C)C)c(O)c1Br	·	·	–	·
O=C(NC(=S)NC1CCCCCC1)c1cncc(Br)c1	–	–	11µM	–
O=c1c2ccccc2nnn1CSc1nnc2ccccn12	–	–	5.62µM	–
CCCCc1ccc(NC(=O)Nc2cc(C)nn2C)cc1	31.6µM	–	–	·
O=C(Cn1nnc(-c2ccccc2F)n1)N1CCCCC1	–	–	8.91µM	·
O=C(C1=C(O)C(=O)N(c2nccs2)C1c1ccccc1)c1cc2ccccc2o1 (stereo not given)	–	–	–	20µM
CCCC(=O)Nc1ccc(C(=O)COC(=O)C2CC2)cc1	–	·	10µM	·
CCOC(=O)[C@H](Cc1ccc(O)cc1)NC(=O)c1ccccc1	·	–	·	·
CCOC(=O)c1c(C)[nH]c(C=Nc2ccccc2)c1O	·	–	·	–
N#CCC(=O)N/N=C\c1ccccc1OC/C=C/c1ccccc1	–	–	2.51µM	·
O=C(NCc1cccs1)c1cc2c(s1)CCCC2	–	–	13µM	–
CCSc1nncn1/N=C/c1ccc(OC)c(OC)c1	–	–	–	–
O=C(CSc1c[nH]c2ccccc12)N1CCCc2ccccc21	–	–	–	–
Cc1cc(C(C)(C)CC(C)(C)C)ccc1OCCOCC[N+](C)(C)Cc1ccccc1	?	31.6µM	–	–
c1ccc(CCc2nc(-c3cccnc3)no2)cc1	–	–	10µM	–
CC(C)C[C@@H](CC(=O)N[C@@H](CCCN)CC(=O)N[C@@H]1CCNC[C@H]1C(=O)N[C@H](CC(=O)N[C@@H](CCC(=O)O)CC(=O)O)Cc1c[nH]c2ccccc12)NC(=O)[C@@H]1CNCC[C@H]1N	·	·	·	–
Cc1cccc(-n2ncc3c(NCc4cccnc4)ncnc32)c1	–	–	2.51µM	–
COc1cc(OC)c(C(=O)NCc2ccco2)cc1OC	–	–	–	·
O=C(NNC(=O)c1cccc2ccccc12)c1ccc(Cl)cc1Cl	–	·	12.6µM	·

Screening results as filed in PubChem.
